PubChem BioAssay AID1952 (The Scripps Research Institute Molecular Screening Center, 2009)
The campaign covered roughly 2,400 compounds. About 1,200 (50%) were called active. No stated cut-off is given here; in the data, active means inhibition above about 24%; inactive means the rest. The set was probably picked from earlier hits. The list is a sample of the results.

Target: Neuropeptides B/W receptor type 1 (Homo sapiens) (UniProt P48145)
Test: blockers of human NPBW1 receptor – cell-based, fluorescence, single concentration, confirmation (AID 1952);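 further: stimulated with the GPR7 agonist NPW; 0% = agonist plus vehicle and 100% = vehicle alone without agonist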
Conditions: GPR7-expressing cells, calcium fluorescence antagonist mode; at 4.4 µM; active compounds read high

Neuropeptides B/W receptor type 1 (Homo sapiens), sequence (P48145 whole entry, looked up): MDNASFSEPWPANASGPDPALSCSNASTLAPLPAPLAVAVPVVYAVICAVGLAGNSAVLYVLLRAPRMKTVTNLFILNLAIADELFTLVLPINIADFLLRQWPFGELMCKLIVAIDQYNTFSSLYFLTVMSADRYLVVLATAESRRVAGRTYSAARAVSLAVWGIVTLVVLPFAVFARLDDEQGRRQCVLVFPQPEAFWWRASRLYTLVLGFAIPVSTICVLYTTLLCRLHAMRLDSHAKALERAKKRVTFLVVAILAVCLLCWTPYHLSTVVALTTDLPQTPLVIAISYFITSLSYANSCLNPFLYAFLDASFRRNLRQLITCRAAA

SMILES | inhibition
CS(=O)(=O)Nc1cccc(C2=NN(S(=O)(=O)c3ccccc3)C(c3cccs3)C2)c1 (stereo unspecified) | 22.3% (inactive)
COc1cc(OC)c(-n2cc(-c3ccc(Cl)cc3)[nH]c2=O)cc1Cl | 60.4% (active)
Cc1cccc(CS(=O)(=O)c2ncc(Cl)c(C(=O)Nc3ccc(F)cc3)n2)c1 | 51.2% (active)
c1ccc(C2CNCc3c2ccc2ccccc32)cc1 (stereo unspecified) | 89.5% (active)
Cc1ccccc1CN1C(=O)c2ccccc2Sc2ccc(C(=O)NCCCN3CCOCC3)cc21 | 42.4% (active)
CN(C)S(=O)(=O)N1CCC(Oc2cccc(C(=O)NCCCC3CCCC3)c2)CC1 | 40.1% (active)
O=C(NCCNc1ccc([N+](=O)[O-])cc1Cl)c1ccccc1F | 18.8% (inactive)
CN(c1ccccc1)S(=O)(=O)c1ccc(C(=O)NCCc2ccccc2)cc1 | 24.1% (active)
COc1cc(OC)cc(C(=O)N[C@H](C(=O)OCC(=O)NC(C)c2ccccc2)C(C)C)c1 (stereo partly specified) | 79.4% (active)
O=[N+]([O-])/C=C/c1ccc2c(ccn2Cc2ccccc2)c1 | 92.4% (active)
Oc1cccc(/C=N/Nc2ccc(Cl)nn2)c1O | 4.11% (inactive)
COc1ccc(N=C2SC(C(=O)Nc3ccc(F)cc3)CC(=O)N2C)cc1 (stereo unspecified) | 4.38% (inactive)
CCOc1ncccc1C(=O)NCCc1ccc(OC)cc1 | 15% (inactive)
COc1ccc(C(CCNCc2ccccc2F)c2ccc(F)cc2)cc1 (stereo unspecified) | 47.2% (active)
O=C(CN1C(=O)/C(=C/c2ccccc2F)Sc2ccccc21)NCc1cccnc1 | -18% (inactive)
COc1ccc(OC)c(C(c2nnnn2C(C)(C)C)N2CCc3ccccc3C2)c1 (stereo unspecified) | 5.35% (inactive)
O=C(NCCCN1CCN(c2ccc(F)cc2)CC1)Nc1ccc([N+](=O)[O-])cc1 | 41.9% (active)
CCn1c2ccc(F)cc2c2nnc(SCCN3CCOCC3)nc21 | -14.4% (inactive)
COc1ccccc1Oc1ccc(S(=O)(=O)Nc2cccnc2)cc1 | 16.8% (inactive)
C=CCSc1nsc(NC(=O)Nc2cccc(C(C)=O)c2)n1 | 47.2% (active)
COc1cc(NC(=O)CN2C(=O)NC(C)(c3ccc(OC(F)F)cc3)C2=O)cc(OC)c1OC (stereo unspecified) | 23.2% (inactive)
CS(=O)(=O)N(Cc1ccc(Cl)cc1)c1ccc(C(=O)NCCSCc2ccco2)cc1 | 32.3% (active)
COc1ccccc1CNC(=O)COc1ccc(C)nc1[N+](=O)[O-] | 2.95% (inactive)

SMILES | inhibition
COCCN(Cc1cc2cc3c(cc2nc1Cl)OCO3)C(=O)c1cccc(C)c1 | -7.71% (inactive)
CCc1ccc2nc(N(CCCN(C)C)C(=O)c3ccc4c(c3)OCCO4)sc2c1 | 40% (active)
N#CC1=C(SCc2ccc(C#N)cc2)N=C(N)C(c2nc(-c3ccccc3)cs2)C12CCCCC2 (stereo unspecified) | 44.2% (active)
N=c1c2c(-c3ccccc3)c(-c3ccccc3)n(Cc3ccccc3)c2ncn1CCCO | 26.6% (active)
CN(C)CCCN(C(=O)c1ccc(S(=O)(=O)N2CCCCCC2)cc1)c1nc2ccc(Br)cc2s1 | 70.5% (active)
COc1ccc(C)cc1NC(=O)NCCCCc1ccccc1 | 4.53% (inactive)
COc1ccccc1N(C(=O)Cn1nnc2ccccc21)C(C(=O)NCc1ccco1)c1ccc(C)o1 (stereo unspecified) | 22.8% (inactive)
O=C(Nc1nc(-c2ccc3c(c2)OCO3)cs1)c1ccncc1 | 55.1% (active)
OC(CNCC1CCCO1)Cn1c2ccc(Br)cc2c2cc(Br)ccc21 (stereo unspecified) | 78.3% (active)
CCOc1ccc(C(=O)NC(=S)Nc2ccc(N3CCOCC3)c(Cl)c2)cc1[N+](=O)[O-] | -6.59% (inactive)
CCN(CC)CCOCCOc1ccc(Cl)c2ccccc12 | 20.8% (inactive)
CCOc1ccc(Cn2nnc(C(=O)NCc3ccccc3)c2N)cc1 | 52.4% (active)
Cc1ccc2nc(C)c3c(c2c1)N(c1ccccc1)CC3 | 37.9% (active)
N=c1n(CCc2ccccc2)c2ccccc2n1Cc1ccccc1F | 36.4% (active)
CCN1CCN(c2c(Cl)cccc2NC(=O)c2ccc(Br)o2)CC1 | 21% (inactive)
Clc1ccc(-c2cc(C3CCNCC3)[nH]n2)c(Cl)c1 | 34.3% (active)
COc1ccc(NC(=O)C2CCC(CNS(=O)(=O)c3csc(C(N)=O)c3)CC2)cc1OC (stereo unspecified) | -15.3% (inactive)
Cc1ccc(C(=O)C[n+]2cc(-c3ccccc3)n3c2CCCCC3)cc1 | 27.9% (active)
CCSc1nsc(NC(=O)Nc2cccc(C(C)=O)c2)n1 | 43.7% (active)
CC(=O)Nc1ccc(S(=O)(=O)N(C)CC(=O)NCCC2=CCCCC2)cc1 | -0.53% (inactive)
Cc1ccc(S(=O)(=O)n2cnc3ccccc32)c(C)c1 | -4.27% (inactive)
CCN1CCN(c2ccc([N+](=O)[O-])cc2C(=O)c2ccc(Cl)cc2)CC1 | 39.6% (active)
CN(C)CCCN(C(=O)c1ccc(S(=O)(=O)N2CCCc3ccccc32)cc1)c1nc2ccc(F)cc2s1 | 73% (active)

SMILES | inhibition
O=C(CCc1ccccc1)Nc1ccc(NC(=O)C2CC2)nc1 | 17.6% (inactive)
CCc1ccc(N(C(=O)c2csnn2)C(C(=O)NC2CCCCC2)c2ccncc2)cc1 (stereo unspecified) | 34.2% (active)
CCC(C(=O)Nc1ccc(C(C)C)cc1)c1ccccc1 (stereo unspecified) | 94.1% (active)
CCCOc1ccccc1C1CC(=O)Nc2cc3c(cc21)OCO3 (stereo unspecified) | 24.6% (active)
CC(NCc1ccccc1OC1CCCC1)c1ccccc1 (stereo unspecified) | 23.1% (inactive)
O=C(COc1ccc(S(=O)(=O)Nc2cccc(C(F)(F)F)c2)cc1)N1CCOCC1 | 19.6% (inactive)
CCOC(=O)C1CSC(CC(=O)Nc2ccc(OCC)cc2)C(=O)N1 (stereo unspecified) | 2.35% (inactive)
CCN(CC)Cc1c(C(=O)OC)nnn1-c1nonc1N | -1.39% (inactive)
Cc1c(CCO)c(=O)n(-c2ccccc2)n1S(=O)(=O)c1ccc(F)cc1 | -9.84% (inactive)
Cc1cc(OCc2ccc(C(=O)Nc3ccc(C(=O)O)cc3)o2)ccc1Cl | 44.9% (active)
Cc1ccc(NC(=O)CN2CCC3(O)CCCCC3C2c2ccc3c(c2)OCO3)c(C)c1 (stereo unspecified) | 19.6% (inactive)
CCc1c(C)nc2c(-c3ccccc3)c(C)nn2c1Nc1ccc(NC(C)=O)cc1 | 4.93% (inactive)
Cc1ccccc1NC(=S)NC(=O)Cc1ccc(Cl)cc1 | 70.5% (active)
O=S(=O)(c1ccc(OCC(O)CN2CCN(c3ccccc3Cl)CC2)cc1)N1CCOCC1 (stereo unspecified) | 11.4% (inactive)
COc1cccc(CNCCc2c[nH]c3ccccc23)c1OCc1ccccc1F | 61.5% (active)
Cc1ccc(NC2=C(Cl)C(=O)OC2OC(=O)c2ccccc2C)cc1 (stereo unspecified) | 4.37% (inactive)
CCC(C)c1ccccc1NC(=O)CN(C)CC(=O)Nc1ccccc1SC (stereo unspecified) | 19.5% (inactive)
CC1CN(C(=O)CCC(=O)NCCCN2CCC(Cc3ccccc3)CC2)c2cc(Cl)ccc2O1 (stereo unspecified) | 49.4% (active)
Cc1cccc(-c2nc3ccc(C(=O)NCCN4CCN(C)CC4)cc3nc2-c2cccc(C)c2)c1 | 41.8% (active)
O=C(CCCN1CCc2[nH]c3ccc(F)cc3c2C1)c1ccc(F)cc1 | 18.6% (inactive)
Cc1ccc(NC(=S)N(CCCN2CCC(C)CC2)Cc2ccco2)cc1 | 0.61% (inactive)
Cc1ccc(CNC(=O)C2CCN(S(=O)(=O)c3ccc4nc5c(c(C(=O)O)c4c3)CC(C)CC5)CC2)cc1 (stereo unspecified) | 16.8% (inactive)
CC(C(=O)N1CCN(c2ccccc2F)CC1)c1ccc([N+](=O)[O-])cc1 (stereo unspecified) | 42.2% (active)

SMILES | inhibition
O=C(NCCCN1CCOCC1)c1ccc2c(c1)N(Cc1cccc(F)c1)C(=O)c1ccccc1S2 | 24.3% (active)
Fc1ccc(-c2ccc(-c3nn4c(-c5ccco5)nnc4s3)o2)cc1 | 8.54% (inactive)
O=C(COc1ccccc1)NCc1ccc2c(c1)OCO2 | 14.3% (inactive)
Cc1ccc(SCc2cc(=O)[nH]c(N3CCCCC3)n2)cc1 | -9.2% (inactive)
CS(=O)(=O)N(CC(O)Cn1c2ccccc2c2ccccc21)c1cccc2ccccc12 (stereo unspecified) | 45% (active)
Cc1ccccc1CN1C[C@@H]2C[C@@H](c3cn(C)nc3-c3ccccc3)N3CCC[C@@]23C1=O | 21.9% (inactive)
O=C(CC(=O)Nc1ccc(Cl)c(Cl)c1)N/N=C/c1ccc(O)cc1 | 10.9% (inactive)
S=C(NCCc1ccccc1)Nc1ccccc1 | 1.82% (inactive)
CCc1ccc(NC(=O)c2ccc(Cn3cc([N+](=O)[O-])cn3)cc2)cc1 | 29.5% (active)
O=C(Cc1ccc(Cl)cc1)NC(=S)Nc1ccccc1O | 84.5% (active)
CN(c1cccc(NC(=O)Nc2ccc(Cl)cc2)c1)S(C)(=O)=O | 31% (active)
Cc1ccc(O)c(NC(=S)NC(=O)COc2ccc(Br)cc2)c1 | 88.8% (active)
Cn1c(=O)c([N+](=O)[O-])c(Oc2ccccc2)c2ccccc21 | 17.2% (inactive)
COc1ccccc1N1CCN(c2ncnc3sc(C)c(-c4ccccc4)c23)CC1 | 37.2% (active)
COCCCNC(=S)N1CCN(c2nc(-c3cccc(OC)c3)cs2)CC1 | 19% (inactive)
COc1ccc(NS(=O)(=O)c2ccc(NC(=S)NC(=O)CC(C)C)cc2)cc1 | 35.8% (active)
Cc1ccc(NC(=O)CN2C(=O)NC(C)(c3ccc(Cl)cc3)C2=O)c(Br)c1 (stereo unspecified) | 18.8% (inactive)
COc1ccc(CS(=O)/C(Cl)=C(/Cl)C(=O)Nc2ccc(OC)nc2)cc1 (stereo unspecified) | 63.6% (active)
CCCCCCCCCCOC(=O)Cn1c(COc2cccc(OC)c2)[n+](C)c2ccccc21 | 78.9% (active)
O=C(Nc1ccc2ccccc2c1)Nc1ccc2snnc2c1 | 55.7% (active)
Cc1ccc2[nH]cc(CCNC(=O)c3ccc([N+](=O)[O-])cc3)c2c1 | 40.7% (active)
Nc1nnc(SCC(=O)Nc2ccc3nc(SCC(=O)Nc4ccccc4)sc3c2)s1 | 59.8% (active)
